FECH inh – inhibitors of human ferrochelatase. purified FECH, Ni-mesoporphyrin absorbance 550 nm. calls only at 10 µM (by protocol). 20,000 tested, 3.3% active;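 active means enzyme reaction rate more than 3 SD below the solvent-only control wells on the same plate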;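 further: lower slope than DMSO wells means FECH inhibition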
Target sequence (P22830 whole entry, looked up): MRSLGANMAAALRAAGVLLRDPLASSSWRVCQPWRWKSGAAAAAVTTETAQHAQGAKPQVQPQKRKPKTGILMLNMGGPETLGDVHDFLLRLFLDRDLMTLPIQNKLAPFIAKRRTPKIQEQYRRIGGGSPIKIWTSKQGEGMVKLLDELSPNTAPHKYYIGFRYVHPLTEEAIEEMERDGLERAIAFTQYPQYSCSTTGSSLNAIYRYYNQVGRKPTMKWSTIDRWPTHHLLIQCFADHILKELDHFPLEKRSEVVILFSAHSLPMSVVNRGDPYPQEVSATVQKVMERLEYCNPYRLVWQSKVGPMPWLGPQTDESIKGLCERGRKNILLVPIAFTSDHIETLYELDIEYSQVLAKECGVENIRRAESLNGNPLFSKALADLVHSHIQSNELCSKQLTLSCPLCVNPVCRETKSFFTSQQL
Calls only; . = inactive; + = active, no number. This is one part of a sample in which hits are shown more often than they occur.

SMILES | FECH inh
CC(C)OCCCNC(=O)CN1c2ccc(Br)cc2-c2ccccc2S1(=O)=O | +
Cc1cnc(CN(C)C(=O)c2ccc(OCC(=O)N3CCCCC3)cc2)[nH]1 | +
O=C(NC1CC1)c1nc[nH]c1C(=O)NCC1CCCCC1 | .
CCOC(=O)Cc1ccc(NC(=O)Nc2ccc(Sc3cc(CC)nc4nc(C)nn34)cc2)cc1 | +
Cc1ccc(-n2ncc3c(-n4nc(C)cc4NC(=O)c4c(F)cccc4F)ncnc32)c(C)c1 | .
CC(C)(C)CNC(=O)c1nc[nH]c1C(=O)NCC(C)(C)C | .
Cc1nc2ncnn2c(Sc2ccccc2NC(=O)c2ccc(Br)cc2)c1C | .
Cc1cccc(C(=O)Nc2cccc(NC(=O)C3COCCO3)c2)c1 (stereo not drawn) | .
Cc1nc(OCC(=O)NCc2cccc(Br)c2)c2c(C)c(C)oc2n1 | .
COc1cc(-n2c(CO)nc3ccccc32)ccc1NC(C)=O | .
Cc1ccc(C(=O)N(Cc2nc3nc(C)cc(C)n3n2)c2cccc(Cl)c2)cc1 | .
CCN(CC)c1ncc(NS(=O)(=O)c2ccc(F)c(F)c2)cc1C(=O)O | .
O=C(CCC(=O)N1CCc2cc(S(=O)(=O)Nc3ccccc3)ccc21)N1CCOCC1 | .
CCCCNc1nc(SC)nc(-c2ccc(C)cc2)c1C#N | .
COc1ccc(N2C(=O)CCS2(=O)=O)cc1S(=O)(=O)NCc1ccccc1C | .
COc1ccccc1NS(=O)(=O)c1ccc2c(c1)CCN2C(=O)CCC(=O)N1CCOCC1 | .
CC1CCCN(c2nc(Nc3cccc(Cl)c3)c3cnn(-c4ccccc4)c3n2)C1 (stereo not drawn) | .
CC(C)Cc1cc(CNc2ncnc3sc4c(c23)CCNC4)no1 | .
O=C(CCc1ccccc1)Nc1nc2n(n1)C(c1ccccc1Cl)C=C(c1ccccc1)N2 (stereo not drawn) | .
O=C(Nc1nc2n(n1)C(c1ccc(Cl)cc1)C=C(c1ccc(Cl)cc1)N2)c1cccnc1 (stereo not drawn) | +
Cc1ccc(F)cc1-c1cnc(N)cn1 | .
CCc1ccccc1NC(=O)NCCn1c(-c2ccncc2)nc2cccnc21 | .
O=C(CN1N=C(c2ccccc2)c2ccccc2S1(=O)=O)Nc1cccc(Cl)c1 | +
O=C(CCc1ccccc1)Nc1nc2n(n1)C(c1c(F)cccc1Cl)C=C(c1ccccc1)N2 (stereo not drawn) | +
Cc1nn(CC(C)NC2CCN(C(=O)c3ccco3)CC2)c(C)c1Cl (stereo not drawn) | .
SMILES | FECH inh
COc1ccc(Nc2cc(C)nc(Nc3ccc(NC(=O)c4cc(Cl)ccc4OC)cc3)n2)cc1 | .
O=C(NCc1ccccn1)c1nc[nH]c1C(=O)NCc1ccccn1 | +
COc1ccc(C(=O)Nc2ccccc2Sc2c(C)c(C)nc3ncnn23)cc1 | +
Cc1cccc(C(=O)N(Cc2nc3nc(C)cc(C)n3n2)c2cccc(C)c2)c1 | .
CCCC(C)CN1CCC(n2cc(-c3ccccc3)nn2)CC1 (stereo not drawn) | .
Cc1cccc(-c2nc3nc(CN4CCCC4)cc(=O)n3[nH]2)c1 | .
O=C(Nc1nc2n(n1)C(c1c(F)cccc1Cl)C=C(c1ccccc1)N2)c1ccccc1F (stereo not drawn) | .
O=C(NCc1ccccn1)c1nc[nH]c1C(=O)NCc1cccc(C(F)(F)F)c1 | +
CC(C)CNC(=O)c1nc[nH]c1C(=O)N1CCc2ccccc2C1 | .
CCNC(=O)COc1nc(CC)nc2onc(-c3ccc(F)cc3)c12 | +
CCCNC(=O)NCc1cc(C)cc2c(C)c(CC)[nH]c12 | .
O=c1cc(CNc2ccccc2)nc2nc(NCc3ccccc3)[nH]n12 | .
CCc1ccc(S(=O)(=O)NCCn2c(-c3ccc(F)cc3)nc3cccnc32)cc1 | .
Cc1ccccc1CC(=O)N1C[C@@H](C(=O)O)C[C@@H](C(=O)N2CCN(C)CC2)C1 | .
CC(C)CCNC(=O)c1nc[nH]c1C(=O)NCc1cccc(C(F)(F)F)c1 | .
Cc1ccc(-c2cc(C(=O)Nc3ccc(S(N)(=O)=O)cc3)no2)cc1 | .
COc1ccc(N2C(=O)CCS2(=O)=O)cc1S(=O)(=O)NCC1CCCO1 (stereo not drawn) | .
O=C(c1cccnc1)N1CCc2c(ncnc2NCCn2cccn2)C1 | .
Cc1ccc(Nc2nc(N3CCC(Cc4ccccc4)CC3)nc3c2cnn3-c2ccccc2)cc1 | .
NC(=O)c1csc(N2CCCC3(C2)C(=O)Nc2ccccc23)n1 (stereo not drawn) | .
O=C1CCC2(CCN1)CCN(C(=O)C/C=C/c1ccccc1)CC2 | .
COc1ccc(C(=O)Nc2ccccc2SCc2cc(=O)n3c(ncn3C(C)C)n2)cc1 | .
Cc1ccsc1CCNC(=O)C1CCCN1c1nnc(N2CCCC2=O)s1 (stereo not drawn) | .
COc1ccc(CCNC(=O)CN2c3ccc(C(C)C)cc3-c3ccccc3S2(=O)=O)cc1 | .
CCC(=O)Nc1ccc(S(=O)(=O)NCCn2c(-c3ccc(C)cc3)nc3cccnc32)cc1 | +
SMILES | FECH inh
COc1ccc(C)cc1Nc1c(-c2ccc3c(c2)CCCC3)c(=O)c1=O | .
Cc1ccc(NCc2cc(=O)n3[nH]c(-c4ccccc4C)nc3n2)cc1Cl | .
COc1ccc(C(=O)Nc2ccc(Nc3nc(C)cc(Nc4ccccc4)n3)cc2)cc1 | .
COc1ccccc1CNC(=O)c1nc[nH]c1C(=O)NCc1ccccc1OC | +
CCS(=O)(=O)NCCn1c(-c2ccc(F)cc2)nc2cccnc21 | .
CC(C)NC(=O)CN1c2ccc(Br)cc2-c2ccccc2S1(=O)=O | +
C=CCNC(=O)CN1c2ccc(Br)cc2-c2ccccc2S1(=O)=O | +
CCCC(=O)Nc1cccc(OCc2cc(=O)n3cc(Cl)ccc3n2)c1 | .
COc1ncccc1-c1cnc(-n2cnnc2)cc1C | .
Cc1cccc(N(Cc2nc3nc(C)cc(C)n3n2)C(=O)CC(C)C)c1 | .
Cc1ccc(-n2c(CN3CCN(S(=O)(=O)c4cccs4)CC3)nc3cccnc32)cc1 | +
Cc1oc(-c2ccccc2Cl)cc1C(=O)NCCc1cnc[nH]1 | +
CCC(NC(=O)c1ccccc1-n1cncn1)c1ccnn1C (stereo not drawn) | .
Cc1ccc(C2=CC(c3ccc(Cl)cc3)n3nc(NC(=O)c4cccc(Cl)c4)nc3N2)cc1 (stereo not drawn) | .
CCN(CC)c1nc(Nc2cccc(F)c2)c2cnn(-c3ccccc3)c2n1 | .
Cn1c(=O)c(C(=O)Nc2ccccn2)nc2ccccc21 | +
COc1ccccc1-c1cccc(C(=O)N2CC[C@H]3CC[C@@H](C2)N3)c1 | .
Cc1n[nH]c(C)c1CCCNC(=O)c1ccc(NC(=O)C2CCC2)cc1 | .
Cc1ccc(C)c(N2CCN(S(=O)(=O)c3cc(C(=O)N4CCCCC4)cs3)CC2)c1 | .
COc1ccc(CCNC(=O)C2CCCN2c2nnc(N3CCCCC3=O)s2)cc1OC (stereo not drawn) | .
Cc1cc(C)cc(N2CCC(NCCn3ncc4ccccc4c3=O)CC2)c1 | .
CCN(CCNC(=O)C1CCCN(c2ncnc3c2nc2n3CCCCC2)C1)Cc1ccccc1 (stereo not drawn) | .
CCCc1c(C)nc2ncnn2c1Sc1ccc(NC(=O)c2cccc(Cl)c2)cc1 | +
CCCNC(=O)c1[nH]cnc1C(=O)NC(c1ccccc1)c1ccccc1 | .
Cc1cc(NC(=O)COc2ccccc2)n(-c2ncnc3c2cnn3-c2ccc(Cl)cc2)n1 | .
SMILES | FECH inh
Cn1c(=O)c(C(=O)Nc2ccccc2Br)nc2ccccc21 | .
Cc1ncc(-c2cc(C(=O)N3CCN(C)C(=O)C3C)c3cccc(C)c3n2)cn1 (stereo not drawn) | .
CCN1CC(NCC(=O)NCc2ccccc2OC)CC1=O (stereo not drawn) | .
CN1CCCN(CC(=O)NCc2cccc(Oc3ccccc3)c2)CC1 | .
COc1cccc(N2C(=O)N(Cc3ccc(C(C)(C)C)cc3)c3ccccc3S2(=O)=O)c1 | .
O=c1c(NCc2ccccc2Cl)c(-c2ccc3c(c2)CCCC3)c1=O | .
CN(Cc1sc2ccccc2c1Cl)c1ncnc2c1CCNC2 | .

High-throughput results as filed in PubChem.
